From PubChem BioAssay (EPA / NIEHS) come the findings set out here.

Records with an inconclusive call do not appear. Activity calls are given as the source filed them. Rule for the calls: active = hit-call score of the fitted dose curve at least 0.9, where 1 is the maximum; inconclusive = response in the unintended direction; inactive = score below 0.9.

Chain of Glucocorticoid receptor (Homo sapiens) (P04150 whole entry, looked up, the tested form may be a part): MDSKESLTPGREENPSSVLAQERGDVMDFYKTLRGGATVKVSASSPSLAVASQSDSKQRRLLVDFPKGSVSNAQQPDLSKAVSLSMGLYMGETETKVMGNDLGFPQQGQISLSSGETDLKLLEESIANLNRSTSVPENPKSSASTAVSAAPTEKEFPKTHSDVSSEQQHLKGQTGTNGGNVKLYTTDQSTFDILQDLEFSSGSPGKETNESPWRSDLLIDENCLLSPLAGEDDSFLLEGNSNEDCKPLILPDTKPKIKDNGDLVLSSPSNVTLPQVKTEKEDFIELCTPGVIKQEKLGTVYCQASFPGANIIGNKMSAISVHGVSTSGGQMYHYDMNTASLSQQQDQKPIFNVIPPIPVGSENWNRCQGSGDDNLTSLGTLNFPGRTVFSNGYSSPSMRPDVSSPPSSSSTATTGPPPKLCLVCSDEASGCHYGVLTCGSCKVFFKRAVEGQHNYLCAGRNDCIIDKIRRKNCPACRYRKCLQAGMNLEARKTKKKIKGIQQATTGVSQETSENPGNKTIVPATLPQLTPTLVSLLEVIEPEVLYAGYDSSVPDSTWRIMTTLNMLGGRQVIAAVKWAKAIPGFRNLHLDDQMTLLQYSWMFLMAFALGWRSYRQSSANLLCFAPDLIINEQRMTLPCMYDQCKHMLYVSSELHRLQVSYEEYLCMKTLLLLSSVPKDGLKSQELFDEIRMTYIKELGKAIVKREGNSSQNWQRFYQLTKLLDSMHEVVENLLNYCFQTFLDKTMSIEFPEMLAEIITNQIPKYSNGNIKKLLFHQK

Test system in the first test: not listed separately
Description: ATG_GAL4_TRANS: Attagene TRANS-FACTORIAL HepG2 Assay for GAL4 (Internal Marker) (AID 2282976). To be noted: HepG2 Attagene TRANS GAL4 internal marker reporter. In short, it runs like this:
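First, HepG2 cells were transfected with reporter units under GAL4-UAS control. Next, they were treated with chemical for 24 h. Finally, RNA was reverse-transcribed, PCR-amplified, FAM-labelled and resolved by capillary electrophoresis, with induction scored against DMSO.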
Consider `CC(=O)C(C)O` (stereo not given), for which the compound was classed as inactive. In the case of `CC1CCC(C(C)C)C(O)C1` (stereo not given), the compound was classed as inactive. Still for that read-out and setting: next, `COc1cc(Cl)c(OC)cc1N`: “inactive”; `CC=CC=CCOC(=O)C(C)C`: “inactive”; `CCCCC(CC)COC(=O)c1ccc(O)cc1` (stereo not given): “inactive”.

On to `CCOC(=O)c1ccc(N)cc1`, for which the call was inactive. On the same count and under the same terms, next, `OCc1ccc(Cl)cc1Cl`: “inactive”; `O=C(CS)OCCOC(=O)CS`: “inactive”; `OCCOCCN1CCN(C2=Nc3ccccc3Sc3ccccc32)CC1`: “inactive”. `CCCCC1CCC(O)CC1` (stereo not given): the result was inactive. Turning to `CCOC(=O)CC(C)O` (stereo not given), the compound was called inactive. The same measure, in the same setting: next, `CCOc1ccccc1O`: “inactive”; `CC1=C(Br)C(=O)C(Br)=C/C1=C(/c1ccccc1S(=O)(=O)O)c1cc(Br)c(O)c(Br)c1C`: “inactive”.

`C=CC(C)(O)CCC=C(C)C` (stereo not given): the result was inactive. In the case of `CC1C2CC(CC2C2CCCC(O)C2)C1(C)C` (stereo not given), the compound was classed as inactive. Regarding `CN(C)CCOc1ccc(/C(=C(/CCCl)c2ccccc2)c2ccccc2)cc1`, the result was inactive. On the same count and under the same terms, next, `Cc1ccc(S(N)(=O)=O)cc1`: “inactive”; `CC(=O)CC(=O)Nc1ccccc1`: “inactive”; `C=C(CC(=O)O)C(=O)O`: “inactive”. In the case of `CCC(C)=O`, the outcome was inactive. Turning to `OCC(O)c1ccccc1` (stereo not given), the result was inactive.

Take `[O-]n1ccccc1=S.[O-]n1ccccc1=S.[Zn+2]`: the compound was called inactive.

With `COC(=O)c1ccc([N+](=O)[O-])cc1`, the result was inactive. Turning to `CCOC(=O)C1OC1c1ccccc1` (stereo not given), the outcome was inactive. Turning to `CCOC(=O)CN`, the compound was classed as inactive.

In a further test the target is Estrogen-related receptor gamma (Homo sapiens) (UniProt P62508). The test is described as follows: ATG_ERRg_TRANS: Attagene TRANS-FACTORIAL HepG2 Assay for human Estrogen-Related Receptor gamma (ERRg) (AID 2282977).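 Note: hits increase reporter signal over DMSO so potencies reflect activators.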 To be noted: HepG2 Attagene TRANS reporter, ERRg transactivation. In short, it runs like this: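 HepG2 cells transiently transfected with multiplexed GAL4-UAS reporter units driven by chimeric NR-Gal4 proteins; 24 h exposure. Reporter mRNA quantified by RT-PCR, fluorescent labelling, HpaI digestion and capillary electrophoresis; gain of signal vs DMSO.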
Chain of Estrogen-related receptor gamma (Homo sapiens) (P62508 whole entry, looked up, the tested form may be a part): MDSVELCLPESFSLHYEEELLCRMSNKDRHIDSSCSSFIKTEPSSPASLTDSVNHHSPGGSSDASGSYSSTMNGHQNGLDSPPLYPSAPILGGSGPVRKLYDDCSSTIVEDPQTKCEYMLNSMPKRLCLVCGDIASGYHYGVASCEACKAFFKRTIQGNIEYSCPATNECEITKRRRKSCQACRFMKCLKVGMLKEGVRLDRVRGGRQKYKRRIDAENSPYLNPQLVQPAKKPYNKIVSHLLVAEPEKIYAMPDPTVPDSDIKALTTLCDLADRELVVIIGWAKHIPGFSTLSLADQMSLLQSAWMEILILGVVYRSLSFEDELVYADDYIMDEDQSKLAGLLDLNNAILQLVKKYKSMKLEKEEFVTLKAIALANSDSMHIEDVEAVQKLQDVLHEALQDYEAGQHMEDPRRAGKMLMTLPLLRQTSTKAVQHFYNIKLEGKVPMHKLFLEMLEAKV
As to `COc1cc([C@@H]2c3cc4c(cc3[C@@H](O[C@@H]3O[C@@H]5CO[C@@H](C)O[C@H]5[C@H](O)[C@H]3O)[C@H]3COC(=O)[C@H]23)OCO4)cc(OC)c1O`, the compound was called inactive. For the compound `CCC(C)=O`, the outcome was inactive. For the compound `[Cl][Au]([Cl])[Cl]`, the call was inactive. Consider `COC(=O)c1ccc([N+](=O)[O-])cc1`, for which the outcome was inactive.

A further test has as its target Glucocorticoid receptor (Homo sapiens) (UniProt P04150). The test is described as follows: ATG_GR_TRANS: Attagene TRANS-FACTORIAL HepG2 Assay for human Glucocorticoid Receptor (GR) (AID 2282978).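 Note: activators score as hits since higher reporter transcript over DMSO is fitted.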 To be noted: HepG2 Attagene TRANS GR reporter, mRNA transcription. In short, it runs like this:
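HepG2 transient transfection, multiple reporter units, GAL4-UAS under NR-GAL4 chimera control. 24 h treatment. Reporter mRNA by RT-PCR/CE fluorescence, DMSO as negative control.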
For `COc1cc(Cl)c(OC)cc1N`, the result was inactive. As for `CC=CC=CCOC(=O)C(C)C`, the outcome was inactive. Regarding `CCCCC(CC)COC(=O)c1ccc(O)cc1` (stereo not given), the call was inactive. `CCc1cc(C(C)(C)C)c(O)c(C(C)(C)C)c1`: the result was inactive. Turning to `CCOC(=O)c1ccc(N)cc1`, the result was inactive.

As for `CCNCCO`, the outcome was inactive. As for `CCCSc1ccc2nc(NC(=O)OC)[nH]c2c1`, the compound was called inactive. In the case of `CCCCC1CCC(O)CC1` (stereo not given), the call was inactive. Take `CCOC(=O)CC(C)O` (stereo not given): the call was inactive. Consider `CCCCCCCCCC(C)C=O` (stereo not given), for which the call was inactive. In the case of `CC1=C(Br)C(=O)C(Br)=C/C1=C(/c1ccccc1S(=O)(=O)O)c1cc(Br)c(O)c(Br)c1C`, the outcome was inactive.

`Cc1ncc[nH]1`: the result was inactive.

With `C=CC(C)(O)CCC=C(C)C` (stereo not given), the call was inactive. As to `CC1C2CC(CC2C2CCCC(O)C2)C1(C)C` (stereo not given), the compound was classed as inactive. As to `CN(C)CCOc1ccc(/C(=C(/CCCl)c2ccccc2)c2ccccc2)cc1`, the call was inactive. Still for that read-out and setting: with `Cc1ccc(S(N)(=O)=O)cc1` the entry was “inactive”. Take `C[C@H]1O[C@@H](O[C@H]2[C@@H](O)C[C@H](O[C@H]3[C@@H](O)C[C@H](O[C@H]4CC[C@@]5(C)[C@H](CC[C@@H]6[C@@H]5C[C@@H](O)[C@]5(C)[C@@H](C7=CC(=O)OC7)CC[C@]65O)C4)O[C@@H]3C)O[C@@H]2C)C[C@H](O)[C@@H]1O`: the compound was classed as inactive. In the case of `CC(C)Nc1nc(N)nc(Cl)n1`, the outcome was inactive. In the case of `O=C(Nc1ccc([N+](=O)[O-])cc1)Nc1ccc([N+](=O)[O-])cc1` (tested in a mixture with another compound), the result was inactive. In the case of `CCC(C)=O`, the outcome was inactive. On to `COC(=O)c1ccc([N+](=O)[O-])cc1`, for which the compound was classed as inactive. `CCOC(=O)C1OC1c1ccccc1` (stereo not given): the compound was classed as inactive.

For `CCCCCCCCCCCCS(=O)(=O)Cl`, the call was inactive.

Consider `CCOC(=O)CN`, for which the outcome was inactive.

`C=C(C)[C@@H]1CC=C(C)C(=O)C1`: the outcome was inactive. Consider `Nc1ccc2cc(S(=O)(=O)O)cc(O)c2c1N=Nc1ccccc1C(F)(F)F`, for which the call was inactive.
